Experimental findings from PubChem BioAssay (NCATS) are described below.

“And” between values parts separate entries of the source, which are not always exact repeats. Identical values can stand only once. Inconclusive results are not listed. The source made the active and inactive calls. Unless noted, calls come from the whole dose curve; as a rule, active = well fitted curve in the direction sought with a large enough effect; inconclusive = small, poorly fitted or top-dose-only effect, or another doubt; inactive = no such curve, though single readings can be large; an effect the other way counts as inactive or inconclusive.

Experiment [1] is described as follows: Cell Viability - Hek293 (AID 427;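 active = compounds whose dose-response curve shows a full or clear partial loss of cell viability, called from curve shape rather than a numeric limit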;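 note: potency is the fitted concentration of half-maximal effect; cells exposed to compound for 40 hours at 37 °C before reading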). The note with it: qHTS. In a few lines:
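HEK293 cells in complete medium were exposed to compound for 40 hr at 37 °C, then cellular ATP was read by CellTiter-Glo luminescence. Data were normalized to DMSO (basal) and 100 uM tamoxifen (100% inhibition), and AC50 came from Hill fits.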
For orientation: Quantitative high-throughput screening tests each substance at several concentrations.

The target in experiment [2] is Mitogen-activated protein kinase 10 (Mus musculus) (UniProt Q61831). As to the kind of experiment: JNK3 AlphaScreen Assay (AID 530; active = well fitted curve in either direction with a large enough effect, not every such curve was filed as active;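 note: kinase came from lysate of stimulated human HepG2 cells; signal reports phosphorylation of biotinylated GST-cJun 1-79 at Ser73 with 10 µM ATP; % is set by controls: 0 for no effect and ±100 for the full control effect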). The note with it: JNK3 lysate, c-Jun phosphorylation; series mostly up to 57.1 µM. In a few lines:
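Inhibitors reduce antibody binding to phosphorylated biotin-cJun, lowering AlphaScreen luminescence. Lysates from HepG2 cells pre-activated by IL-1beta plus TNF-alpha supplied JNK3; compounds were titrated.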

Experiment [3] is described as follows: Cell Viability - HUV-EC-C (AID 542). Note: % is set by controls: 0 for no effect and ±100 for the full control effect; nearly all actives have a fitted effect of over 35% in size. The following applies: HUV-EC-C endothelial cell viability, qHTS; series mostly up to 92.2 µM. The essentials: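 qHTS cytotoxicity: HUV-EC-C, 1000 cells/well, 5 hr settle, compound 40 hr 37 °C, CellTiter-Glo, luminescence. AC50 via Hill equation.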
Experiment [4] in a line: Cellular Toxicity (caspase-3) HepG2 (AID 654).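 Note: cells exposed to compound for 16 hours before reading; 0% = DMSO alone and 100% = caspase signal from 100 µM tamoxifen.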 The following applies: HepG2 caspase-3 activation, luminescence, 0% = DMSO only, 100% = tamoxifen; series mostly up to 92.2 µM. The essentials:
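Cells plated 5 hr at 37 °C, compound added, incubated 16 hr at 37 °C. Caspase-Glo 3/7 reagent followed, 20 min at room temperature, then luminescence read. Activation scored as signal increase; AC50 from Hill fit.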

Experiment [5] in a line: Cellular Toxicity (caspase-3) BJ (AID 658).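 Note: 0% = DMSO basal and 100% = 10 µM staurosporine.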 The note with it: BJ fibroblasts, luminescence, normalized: DMSO 0%, staurosporine 100%; series mostly up to 91.7 µM. The essentials:
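Luminescent aminoluciferin-substrate cleavage reports caspase 3/7 activity in normal human BJ fibroblasts after 16 hr compound exposure at 37 °C. Normalized to DMSO (basal) and 10 uM staurosporine (100%); AC50 from Hill fit of concentration-response.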

Experiment [6] in a line: MultiTox-Fluor Cytotoxicity Assay - LYMP1-003 - Dead Cells (AID 961).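 Note: 0% = DMSO and 100% = tetraoctylammonium bromide; nearly all actives have a fitted effect of over 70% in size.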 The following applies: LYMP1-003 lymphoblastoid cells, dead-cell protease fluorescence; series mostly up to 92.2 µM. The essentials: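 LYMP1-003 human lymphoblastoid cells (2500/well) exposed to compound 16 h at 37 C in complete medium; dead-cell protease read with bis-AAF-R110 fluorescence (Ex/Em 485/520) after 60 min at room temperature. Normalized to DMSO and 15 uM tetraoctylammonium bromide; AC50 from Hill fit.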

Experiment [7] can be described thus: Cell Viability - LYMP1-003 - Assay at 24 hr (AID 963).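 Note: plate controls were DMSO only for no effect and tetraoctylammonium bromide positive control for full effect.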 The following applies: LYMP1-003 lymphoblastoid cell viability; series mostly up to 92.2 µM. The essentials: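 Cells seeded at 2500/well, 5 hr at 37 C; compounds added; 24 hr at 37 C; CellTiter-Glo added, 30 min room temperature; luminescence read. Decrease in ATP taken as cytotoxicity, AC50 from Hill modelling.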

Experiment [8] in a line: Cell Viability - LYMP2-005 (AID 967).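 Note: plate controls were DMSO only for no effect and 92 µM tetraoctylammonium bromide control for full effect.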 The following applies: LYMP2-005 lymphoblastoid cell viability; series mostly up to 92.2 µM. In a few lines:
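CellTiter-Glo luminescence (cellular ATP) read-out; LYMP2-005 lymphoblastoid cells, 2500/well, 5 h pre-incubation, then 24 h compound exposure at 37 C in complete medium. Tetraoctylammonium bromide positive control; AC50 by standard Hill fit.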

Experiment [9] in a line: Cell Viability - LYMP2-013 (AID 970).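 Note: 0% = DMSO only and full inhibition = tetraoctylammonium bromide control; nearly all actives have a fitted effect of over 55% in size.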 The note with it: LYMP2-013 lymphoblastoid cells viability; series mostly up to 92.2 µM. In a few lines: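 qHTS; 2500 lymphoblastoid cells/well; 5 hr 37 C settle; cpd 24 hr 37 C; CellTiter-Glo, 30 min RT; luminescence. AC50 = Hill fit.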
The nature of experiment [10]: Cell Viability - LYMP2-015 (AID 971).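 Note: 0% = DMSO only and full effect = 92 µM tetraoctylammonium bromide; nearly all actives have a fitted effect of over 55% in size.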 The following applies: LYMP2-015 lymphoblastoid cell viability; series mostly up to 92.2 µM. In a few lines:
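Luminescent ATP read-out (CellTiter-Glo) served as the viability measure after lymphoblastoid cells were exposed to compounds for 24 hours at 37 C. Concentration-response data were fitted with the Hill equation to give AC50.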

Experiment [11] in a line: Cell Viability - LYMP2-017 (AID 972). Note: % is set by controls: 0 for no effect and ±100 for the full control effect; nearly all actives have a fitted effect of over 55% in size. The following applies: LYMP2-017 lymphoblastoid cell viability; series mostly up to 92.2 µM. In a few lines: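 2500 cells/well, 5 h 37 C; cpd 24 h 37 C in complete medium; CellTiter-Glo, 30 min RT; luminescence (ATP). AC50 via Hill fit, qHTS.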
Experiment [12] is described as follows: Cell Viability - LYMP2-019 (AID 973).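 Note: 0% = DMSO alone and full effect = 92 µM tetraoctylammonium bromide; nearly all actives have a fitted effect of over 55% in size.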 The note with it: LYMP2-019 lymphoblastoid cell line viability; series mostly up to 92.2 µM. The essentials: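 Luminescent ATP read-out (CellTiter-Glo, 30 min room temperature) served as the viability measure after 24 hr treatment of lymphoblastoid cells at 37 C. Concentration-response data were fitted to the Hill equation for AC50.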

Experiment [13] is described as follows: Cell Viability - LYMP2-023 (AID 975). The note with it: LYMP2-023 lymphoblastoid cell viability; series mostly up to 92.2 µM. The essentials:
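2500 cells/well, 5 hr 37 C; cpd 24 hr 37 C; CellTiter-Glo, 30 min RT; luminescence. qHTS conc-response, Hill fit -> AC50. Pos ctrl tetraoctylammonium bromide.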

Experiment [14] can be described thus: Cell Viability - LYMP2-007 (AID 979).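 Note: cells exposed to compound for 24 h before reading; 0% = DMSO only and the negative end = 92 µM tetraoctylammonium bromide; nearly all actives have a fitted effect of over 60% in size.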 The note with it: LYMP2-007 lymphoblastoid cell viability; series mostly up to 92.2 µM. The essentials:
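Luminescent ATP signal (CellTiter-Glo) serves as the viability read-out after 24 hr compound treatment of lymphoblastoid cells in complete medium at 37 C. Concentration-response data were fitted to the Hill equation to give AC50 values.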

Experiment [15] is described as follows: Cell Viability - LYMP2-024 (AID 988). Note: nearly all actives have a fitted effect of over 60% in size. Note: potency is the fitted concentration of half-maximal effect. The note with it: LYMP2-024 lymphoblastoid cell viability; series mostly up to 92.2 µM. The essentials:
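Steps: seed 2500 cells/well, 5 hr 37 C; add compound, 24 hr 37 C; add CellTiter-Glo, 30 min room temperature; read luminescence. AC50 derived by Hill modelling of concentration-dependent ATP loss.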

For experiment [16], the target named is Vitamin D3 receptor (Homo sapiens) (UniProt P11473). As to the kind of experiment: qHTS assay for small molecule agonists of vitamin D receptor signaling (AID 588543; calls by dose curve;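 note: 0% = DMSO basal and 100% = reference agonist control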). The note with it: HEK293T VDR-UAS-bla, beta-lactamase ratio, 16 h; series mostly up to 76.8 µM. The essentials:
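GeneBLAzer VDR-UAS-bla HEK293T cells in 2% charcoal-stripped FBS medium were dosed with compound titrations for 16 h at 37 °C; CCF4 β-lactamase readout (405 nm ex, 460/530 nm em). EC50 and efficacy from Hill fits, normalized to 50 nM calcitriol (100%) and DMSO (0%).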

The target in experiment [17] is Thyroid hormone receptor beta (Homo sapiens) (UniProt P10828). Put plainly: qHTS assay for small molecule agonists of thyroid hormone receptor beta signaling (AID 588545; calls by dose curve;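 note: 0% = DMSO only and 100% = 10 nM T3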). The following applies: TR-UAS-bla GripTite HEK 293, beta-lactamase ratio, agonist mode, 18 h; series mostly up to 76.7 µM. In a few lines:
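Efficacy and EC50 values derive from Hill fits of qHTS titration data, normalized to 10 nM T3 and DMSO-only wells. HEK 293 reporter cells were stimulated for 18 hrs at 37 C, with beta-lactamase activity measured by CCF4 fluorescence.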

Experiment [18] can be described thus: qHTS assay for small molecule antagonists of retinoid X receptor alpha signaling (AID 588546).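 Note: cells stimulated with 9-cis-retinoic acid as agonist; % is set by controls: 0 for no effect and ±100 for the full control effect.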 The note with it: HEK293T RXRa-UAS-bla, beta-lactamase ratio, antagonist mode; measured here: W530 green channel, cytotoxicity proxy. The essentials:
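Beta-lactamase reporter inhibition, read as CCF4 fluorescence ratio (ex 405, em 460/530 nm) after 2 h at RT. HEK293T UAS-bla cells, 2500/well, were stimulated with 9-cis-RA at 500 or 100 nM final alongside test compound for 18 h at 37 C.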

The nature of experiment [19]: qHTS assay for small molecule activators of the p53 signaling pathway (AID 651743; active = well fitted activation curve with a large enough effect in the signal ratio, not every such curve was filed as active; the % refers to the signal ratio; note: % of control where 0% means no effect). The following applies: HCT-116 p53RE-bla, beta-lactamase FRET ratio, 16 h; activation: stronger effect = higher value. In a few lines:
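Cell-based beta-lactamase reporter (p53 response elements, HCT-116 background). After a 5-hour preincubation, cells received compound for 16 hours at 37 C; substrate development ran 2 hours at room temperature.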

Experiment [20] is described as follows: MultiTox-Fluor Cytotoxicity Assay - LYMP1-002 - Live Cells (AID 955). Note: % is set by controls: 0 for no effect and ±100 for the full control effect. The note with it: LYMP1-002 lymphoblastoid live-cell protease fluorescence viability; series mostly up to 46.1 µM. The essentials: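 Read-out is live-cell protease activity (cell-permeant GF-AFC substrate, fluorescence Ex/Em=405/510), where a decrease indicates acute toxicity. Human lymphoblastoid cells were treated 16 hours at 37 C in a concentration series, and AC50 values came from standard Hill modelling.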

Sequence of Thyroid hormone receptor beta (Homo sapiens) (P10828 whole entry, looked up): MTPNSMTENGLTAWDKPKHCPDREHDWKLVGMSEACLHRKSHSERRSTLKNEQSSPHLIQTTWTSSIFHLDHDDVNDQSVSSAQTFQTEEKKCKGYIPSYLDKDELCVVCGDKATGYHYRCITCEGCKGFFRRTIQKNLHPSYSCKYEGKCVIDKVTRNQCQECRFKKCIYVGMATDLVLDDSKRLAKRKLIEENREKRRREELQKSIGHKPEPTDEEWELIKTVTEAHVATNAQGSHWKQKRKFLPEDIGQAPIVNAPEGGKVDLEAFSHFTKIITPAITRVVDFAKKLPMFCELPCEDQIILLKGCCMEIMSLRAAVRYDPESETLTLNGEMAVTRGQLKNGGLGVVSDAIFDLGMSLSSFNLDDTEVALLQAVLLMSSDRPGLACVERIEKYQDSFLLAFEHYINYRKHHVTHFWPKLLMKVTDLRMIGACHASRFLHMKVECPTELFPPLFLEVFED
Sequence of Vitamin D3 receptor (Homo sapiens) (P11473 whole entry, looked up): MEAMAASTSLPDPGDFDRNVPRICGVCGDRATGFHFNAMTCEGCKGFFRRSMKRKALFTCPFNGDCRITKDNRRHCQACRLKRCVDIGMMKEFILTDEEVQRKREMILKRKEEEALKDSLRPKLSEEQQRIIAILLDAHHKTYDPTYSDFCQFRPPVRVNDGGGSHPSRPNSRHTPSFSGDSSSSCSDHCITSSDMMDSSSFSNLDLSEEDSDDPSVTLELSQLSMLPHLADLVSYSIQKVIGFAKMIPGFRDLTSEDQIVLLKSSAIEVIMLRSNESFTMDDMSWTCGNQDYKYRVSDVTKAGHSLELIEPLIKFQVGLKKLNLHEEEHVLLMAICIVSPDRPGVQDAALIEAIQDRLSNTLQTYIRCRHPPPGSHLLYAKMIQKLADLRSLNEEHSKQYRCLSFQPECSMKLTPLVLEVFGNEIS

Turning to `Cc1cc(-c2ccc(N)c(C)c2)ccc1N`, the Potency in experiment [1] is > 92 µM (inactive). Moreover, the Potency entry in [2], in experiment [3], in experiment [6], in [8], in [9] and in [10] was “inactive” throughout. In addition, the Potency result in experiment [11], in [12], in experiment [13], in experiment [14], in [15] and in [17] was “inactive” in each case. In addition, the molecule was called inactive in [4], in experiment [5], in experiment [7] and in [16]. In addition, the max response in [18] was -15.7% and -12.6% and -3.84%. For the same molecule, the activation in [19] is -1.87% (inactive) and -0.84% (inactive) and 2.36% (inactive).
Consider `CN(C)c1ccc(N(C)C)cc1`, for which the Potency is > 92 µM (inactive) in experiment [1] and 50.1 µM (active) in experiment [15]. Besides, the Potency entry in experiment [2], in experiment [3], in [6], in experiment [13] and in [17] was “inactive” each time. Besides, the molecule was classed as inactive in experiment [4], in experiment [5], in experiment [20] and in experiment [7]. Also, the max response in [18] is -9.82%. For the same molecule, the activation in [19] is 1.85% (inactive).
For `C/C=C/C=O`, in experiment [1], the Potency was > 92 µM (inactive). For the same molecule, the Potency entry in experiment [2], in experiment [3], in experiment [6], in experiment [8], in experiment [9] and in experiment [10] was “inactive” throughout. Moreover, the Potency entry in experiment [11], in experiment [12], in experiment [13], in [14], in experiment [15] and in [17] was “inactive” each time. The molecule was classed as inactive in experiment [5], in experiment [20], in experiment [7] and in [16].
Regarding `O=[N+]([O-])c1cc(Cl)c(Cl)c(Cl)c1`, in experiment [1], the Potency is > 92 µM (inactive). Besides, the Potency entry in experiment [2], in experiment [3], in experiment [6], in experiment [8], in experiment [9] and in experiment [10] was “inactive” each time. For the same molecule, the Potency entry in [11], in experiment [12], in [13], in [14], in experiment [15] and in experiment [17] was “inactive” throughout. The result in experiment [4], in [5], in experiment [20], in experiment [7] and in experiment [16] was inactive. Further, in experiment [18], the max response is -6.59%. Further, in [19], the activation was -1.35% (inactive).
Regarding `c1ccoc1`, the Potency in [1] was > 92 µM (inactive). For the same molecule, the Potency result in experiment [2], in experiment [3], in experiment [6], in [8], in experiment [9] and in experiment [10] was “inactive” throughout. The Potency result in experiment [11], in [12], in experiment [13], in experiment [14], in experiment [15] and in experiment [17] was “inactive” in each case. Besides, the molecule was classed as inactive in experiment [5], in [20], in [7] and in experiment [16]. Further, the max response in experiment [18] was found to be 1%. Further, in [19], the activation was 1.16% (inactive).
Consider `O=C(Cl)c1ccccc1F`, for which the Potency in experiment [1] was > 92 µM (inactive). Also, the Potency result in experiment [2], in experiment [3], in [6], in experiment [8], in experiment [9] and in [10] was “inactive” each time. In addition, the Potency result in [11], in [12], in experiment [13], in experiment [14], in experiment [15] and in [17] was “inactive” each time. Further, the call in [4], in experiment [5], in [20], in [7] and in experiment [16] was inactive. Also, the max response in [18] was -4.19%. Moreover, the activation in [19] was -0.282% (inactive).
